# Target: NEFH
# Assay: pooled miR-30 sensor sort-seq; sequence = guide strand
# Settings: shRNA
# Further: reference of the scale not given here.
row,Sequence,sensor-assay potency score (higher = more potent)
1,TATTGCTAACAGAAATTCCTGT,0.67
2,TACCTCTGTCTTTTCTTTGGGT,0.0672
3,TAAGCTATCATAATTGTCCATC,-0.916
4,TTCAACTTTGGATTCTTTGGGC,0.436

# Target: NEIL1
# Assay: as above
# Settings: shRNA
row,Sequence,sensor-assay potency score (higher = more potent)
1,TTTCGTAGCACACTCTCCCTGA,0.529
2,ATGTCAGCCTTGACCTTCCGGG,-0.984
3,TTCTTTTTGCGGGACTTGCGCC,-1.12
4,TGGGATGTCAGCCTTGACCTTC,-1.09
5,TGAGTGACATAGCTCCAGCAGG,-1.15
6,TACTCCTGCAAGACACAGGGCC,-0.384
7,TTGGTCCTTATCTTCTGGCTCA,-0.526
8,TGAACTGCTGGTACTCCTGCAA,-0.0198
9,TCTGTCCTCAGGACTCAGCTGT,-0.0425
10,TTGCAGTCCTCTTAGGAAGGTC,-0.51
11,TATCTTCTGGCTCAGGGTCAGC,-1.69
12,TCTTAGGAAGGTCTCTCTTTGC,-1.22

# From the OligoGym collection
